NOD2-RIPK2 inh: NOD2-RIPK2 binding disruptors in cells, primary screen, fluorescence, CHO cells, BLA complementation; Receptor-interacting serine/threonine-protein kinase 2 (Homo sapiens), O43353; CCF4 ratio; inhibition, % at 4.98 µM; 360,000 compounds, 0.38% hits; in the data active means inhibition above about 21%
Mcl1 Bid PPI: Mcl-1/Bid binding inhibitors, primary screen, biochemical, TR-FRET, 1536-well; Induced myeloid leukemia cell differentiation protein Mcl-1 (Homo sapiens), Q07820; 220,000 compounds, 0.97% hits; inhibition, % at 21.7 µM; TR-FRET Mcl-1/Bid-Dy647 peptide binding;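 active means compounds that cut the binding signal by more than half at the single screening dose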;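 further: His-tagged Mcl-1 with europium anti-His antibody binding Bid BH3 peptide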
TLR4-MyD88 BLA: inhibitors of TLR4-MyD88 association in cells, primary screen, cell-based, HeLa CL3-4, BLA complementation, FRET ratio. HeLa CL3-4 TLR4/MyD88 BLA complementation. 200,000 compounds, 0.18% hits. inhibition, % at 8.4 µM. AID 861, 2007. Toll-like receptor 4 (Homo sapiens) + Myeloid differentiation primary response protein …; in the data active means inhibition above about 25%
Mcl1 Noxa PPI: Mcl-1/Noxa binding inhibitors, primary screen, biochemical, TR-FRET, 1536-well; AID 1022, 2008; TR-FRET Mcl-1/Noxa peptide binding, 2 h; inhibition, % at 21.7 µM; 220,000 compounds, 1.5% hits;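 active means compounds that cut the protein-peptide binding signal by more than 50% relative to plate controls in a single-dose test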;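 further: His-tagged Mcl-1 with rhodamine Noxa BH3 peptide and terbium anti-His antibody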
TLR9-MyD88 block: inhibitors of TLR9-MyD88 association in cells, primary screen, cell-based, CHO, BLA complementation, fluorescence; Toll-like receptor 9 (Homo sapiens) + Myeloid differentiation primary response protein …; CCF4 FRET ratio; inhibition, % at 4.98 µM; 340,000 compounds, 0.21% hits;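 active means inhibition above the mean over all tested compounds plus 3 SD, cut at about 21% in these data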
Mcl-1 Bim block: inhibitors of Bim peptide binding to Mcl-1, primary screen, biochemical, bead-based flow cytometry, multiplex | Bim peptide-Mcl-1 binding | 190,000 compounds, 0.1% hits | inhibition, % at 10 µM; in the data active means inhibition above about 40%
NOD2 RIPK2 conf: NOD2-RIPK2 binding disruptors, retest, confirmation, fluorescence, CHO cells, BLA complementation, triplicate. shares compounds with NOD2-RIPK2 inh. CCF4 FRET. inhibition, % at 4.98 µM. 1,200 compounds, 70% hits. AID 624370, 2012;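 active means mean inhibition across replicates above a set limit taken from the earlier primary screen, cut at about 21% in these data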
BLA counter: counter-screen for NOD2-RIPK2 interaction inhibitors: BLA reporter | shares compounds with NOD2-RIPK2 inh | CHO BLA reporter, CCF4 FRET ratio, counterscreen | inhibition, % at 4.98 µM | 1,200 compounds, 57% hits | AID 624371;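 active means mean inhibition above the low-control mean inhibition plus three low-control SD, cut at about 11% in these data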
A number is an active result; 0 = inactive; - = not tested or not shown. Rows were chosen to be rich in hits. Some 1.8% of all compounds tested hit in one or more screens of this group.

SMILES	NOD2-RIPK2 inh	Mcl1 Bid PPI	TLR4-MyD88 BLA	Mcl1 Noxa PPI	TLR9-MyD88 block	Mcl-1 Bim block	NOD2 RIPK2 conf	BLA counter
C/C(=N\NC(=O)c1cc(-c2ccncc2)nc2ccccc12)c1ccc(N2CCOCC2)cc1	24	0	0	0	0	0	0	0
CC(=O)c1ccc(C(=O)Nc2nnc(-c3ccc(Cl)cc3)o2)cc1	0	0	-	0	0	-	-	-
O=C(CN1CCN(C(=O)c2ccc(-c3nc4ccccc4s3)o2)CC1)Nc1ccc(F)cc1	0	-	-	-	0	-	-	-
Cc1cc(C(=O)CN2C(=O)c3cccc(N)c3C2=O)c(C)n1Cc1cccs1	24	0	0	0	0	0	29	42
CC(=O)Nc1ccc(NC(=O)CSCCc2ccccn2)cc1	0	0	0	0	0	0	-	-
COc1ccccc1-c1nnc(Nc2nc3c(OC)cccc3s2)o1	26	0	0	0	0	0	0	0
O=C(NCc1cccnc1)/C(=C\c1ccc(-c2ccc(Br)cc2)o1)S(=O)(=O)c1ccccc1	33	52	0	0	0	0	30	0
CC(Sc1ccc(S(=O)(=O)N2CCOCC2)cc1[N+](=O)[O-])C(=O)O (stereo not drawn)	37	0	0	0	0	0	0	0
CCOC(=O)N1CCC(NC(=O)c2ccc3c(c2)N=C(C)c2c(C)ccc(C)c2S3)CC1	24	-	-	-	0	-	0	0
CN(c1nc(-c2ccc(Br)cc2)cs1)C1CCS(=O)(=O)C1 (stereo not drawn)	0	0	0	0	0	0	-	-
CCO/C(=C/c1sc2ccc(OC)cc2[n+]1CCCS(=O)(=O)[O-])CC	0	0	0	0	0	0	-	-
O=C(Cn1ncc(Cl)c(Cl)c1=O)Nc1ccc2c(c1)OCO2	21	-	-	-	0	-	25	0
N#CC(=C1C=CC(=NO)C(Cl)=C1)c1ccc(Cl)cc1	42	-	-	-	0	-	26	23
C=CCOc1cccc(C(=O)/C=C2/C(=O)Nc3ccccc32)c1	41	-	-	-	0	-	39	0
COc1cc2c3nnc(-c4ccc(F)cc4)c-3cn(Cc3ccccc3)c2cc1OC	67	0	0	0	0	0	66	66
Cc1[nH]nc(-c2cccnc2)c1N=NN(C)C	37	-	-	-	0	-	0	0
O=C(Nc1ccc2c(c1)OCCO2)C(c1ccccc1F)n1c(=O)c(-c2cc3ccccc3[nH]2)nc2ccccc21 (stereo not drawn)	49	-	-	-	-	-	45	67
Clc1ccc(OCCOCCNCc2ccccc2)cc1Cl	0	-	-	-	0	-	-	-
O=C1C=C(c2ccccc2)C(=O)N1Nc1ccccc1	49	0	0	0	0	0	78	0
O=C(Nc1ccc(OC(F)F)cc1)c1ccccn1	0	0	0	0	0	0	-	-
COc1cc(N2C(=O)C=CC2=O)c(OC)cc1Cl	51	0	-	59	0	-	80	23
COc1ccc(CCCNC(=O)C2Cc3c(-c4cccc(C(C)=O)c4)ccnc3O2)cc1 (stereo not drawn)	0	-	-	-	-	-	-	-
O=C1C=CC(=O)N1c1ccc2c(c1)Cc1cc(F)ccc1-2	23	-	-	-	0	-	64	16
O=C(Nc1ccc2ccccc2c1)C(c1ccc(C(F)(F)F)cc1)n1c(=O)c(-c2cc3ccccc3[nH]2)nc2ccccc21 (stereo not drawn)	46	-	-	-	-	-	40	65
CCc1ccc(S(=O)(=O)N2CCN(C(=O)c3cccnc3)CC2)cc1	0	-	-	-	0	-	-	-
SMILES	NOD2-RIPK2 inh	Mcl1 Bid PPI	TLR4-MyD88 BLA	Mcl1 Noxa PPI	TLR9-MyD88 block	Mcl-1 Bim block	NOD2 RIPK2 conf	BLA counter
O=[N+]([O-])c1ccc(NN=Cc2ccccc2O)nc1	0	-	-	-	0	-	-	-
COc1ccc(NC(=O)CC2C(=O)N(c3ccc(OC)cc3)C(=S)N2NC(=O)c2cccc(F)c2)cc1 (stereo not drawn)	22	0	0	0	0	0	0	0
COC(=O)C[C@@H]1C=C[C@H](NC(=O)Nc2cc(F)ccc2F)[C@@H](CO)O1	0	-	-	-	-	-	-	-
CC(C)CC1C(C#N)=C(N)OC2=C1C(=O)CC(c1ccccc1)C2 (stereo not drawn)	0	0	0	0	0	0	-	-
O=S(=O)(c1cccs1)N1CCN(CC(O)COc2cccc(Br)c2)CC1 (stereo not drawn)	22	0	0	0	0	0	0	0
CN1/C(=C\C(=O)c2cccnc2)C(C)(C)c2ccccc21	0	0	0	0	0	0	-	-
Nc1nc2ncccn2c1-c1ccc(C(F)(F)F)cc1	25	-	-	-	-	-	28	34
Nc1c(S(=O)(=O)c2ccccc2)csc1C(=O)O	44	0	0	0	0	0	0	0
CCCCC(=O)NNC(=O)N1c2ccccc2Sc2ccccc21	0	-	-	-	0	-	-	-
COC(=O)c1cc2c(cc1NC(=O)CSCCc1ccccn1)OCO2	25	0	0	0	0	0	0	0
O=C(c1ccc2[nH]ccc2c1)N1CCCC(Nc2ccccc2)C1 (stereo not drawn)	0	-	-	-	0	-	-	-
CCN(CC)S(=O)(=O)c1cc(NC(=O)Cn2ncc(Cl)c(Cl)c2=O)ccc1C	22	0	-	78	0	-	35	0
CCCNC(C)C(=O)Nc1ccccc1C (stereo not drawn)	0	0	-	0	0	0	-	-
O=C1OCCN1CC(=O)N1CCc2c([nH]c3ccccc23)C1c1ccccn1 (stereo not drawn)	22	0	0	0	0	0	0	0
CN1CCN(Cc2c(O)c(Cl)cc3c(-c4ccccc4)cc(=O)oc23)CC1	21	0	0	0	0	0	21	24
COc1ccc(-c2nc3ccccn3c2NCc2ccc3c(c2)OCO3)cc1	0	0	0	0	0	0	-	-
CC(C)(C)c1cc(C(=O)CCN2CCOCC2)cc(C(C)(C)C)c1O	48	-	-	-	0	-	0	0
